Assay results as given in PubChem BioAssay (Tox21).
Results filed as inconclusive are left out. Entries that show only a call come without a potency. Values without a mark were called inactive. Active and inactive are the calls of the source. Calls follow the shape of the dose curve; as a rule, active = well fitted cell-killing curve with a large enough effect in the repeat runs; inconclusive = weak or mixed curves, or effect the other way; inactive = flat fitted curve, though single readings scatter.

What was measured:
[1] = cAMP Responsive Elements (CRE) small molecule antagonists, cell-based qHTS assay: qHTS cell viability counter screen (AID 2060913); settings: CRE-bla HEK293T viability, CellTiter-Glo luminescence, 5 h; series mostly up to 92.4 µM; also: nearly all actives have a fitted effect of over 40% in size
In short: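 Steps: cells plated and held 18 hrs at 37 C/5% CO2; compounds and NKH477 (0.25 uM final) added; 3 hrs incubation; reporter substrate read; CellTiter-Glo added to measure cytotoxicity by luminescence.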

[2] = cAMP Responsive Elements (CRE) small molecule agonists, cell-based qHTS assay: qHTS cell viability counter screen (AID 2060914); settings: CRE-bla HEK293T viability, CellTiter-Glo luminescence, 5 h; series mostly up to 92.4 µM; also: nearly all actives have a fitted effect of over 50% in size
In short: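 Luminescence read-out (CellTiter-Glo, 30 min RT) of ATP-based viability in CRE-bla HEK 293T cells, run in the same wells as the β-lactamase reporter assay after 3 h compound treatment at 37 °C.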

SMILES | Potency [1] | Potency [2] | viability change, negative = cytotoxic [1] | activity change, negative = cytotoxicity [2]
CC(CN1CC(=O)NC(=O)C1)N1CC(=O)NC(=O)C1 (stereo not given) | inactive | inactive |  | 
Nc1cccc(C(F)(F)F)c1 | inactive | inactive |  | 
CCCCCCOc1ccc(N)cc1 | inactive | inactive |  | 
COc1ccc(N=[N+]([O-])c2ccc(OC)cc2)cc1 | inactive | inactive |  | 
Clc1cc(Cl)cc(Cl)c1 | inactive | inactive |  | 
O=c1n(CCCN2CCN(c3cccc(Cl)c3)CC2)nc2ccccn12 | inactive | inactive |  | 
Nc1ccc(S(=O)(=O)Nc2ccccn2)cc1 | inactive | inactive |  | 
O=C(O)c1ccc(O)cc1O | inactive | inactive |  | 
O=S(=O)(O)c1cccc2ccccc12 | inactive | inactive |  | 
Cc1ccc([N+](=O)[O-])cc1Cl | inactive | inactive |  | 
COc1ccc(OC)c(OC)c1 | inactive | inactive |  | 
C/C=C/C(=O)N(CC)c1ccccc1C | inactive | inactive |  | 
CCCCCCC(C)O (stereo not given) | inactive | inactive |  | 
CN1CCCC1 | inactive | inactive |  | 
O=C(O)c1cc(-c2ccccc2)nc2ccccc12 | inactive | inactive |  | 
CCCCCCCCSCC | inactive | inactive |  | 
CC1OCCC1=O (stereo not given) | inactive | inactive |  | 
OCCC(F)(F)C(F)(F)C(F)(F)C(F)(F)C(F)(F)C(F)(F)C(F)(F)C(F)(F)F | inactive | inactive |  | 
Cc1ncc(CO)c(C=O)c1O | inactive | inactive |  | 
CCC(C)(C)C1CCCCC1OC(C)=O (stereo not given) | inactive | inactive |  | 
COc1cc(NS(=O)(=O)c2ccc(N)cc2)nc(OC)n1 | inactive | inactive |  | 
CN=C(NC#N)NCCSCc1nc[nH]c1C | inactive | inactive |  | 
CC12CC3CC(C)(C1)CC(N)(C3)C2 | inactive | inactive |  | 

SMILES | Potency [1] | Potency [2] | viability change, negative = cytotoxic [1] | activity change, negative = cytotoxicity [2]
C[Si](C)O[Si](C)C | inactive | inactive |  | 
COC(=O)NN | inactive | inactive |  | 
CCCC(O)C(O)CO (stereo not given) | inactive | inactive |  | 
O=C(OOC(=O)c1ccccc1)c1ccccc1 | inactive | inactive |  | 
COP(=O)(OC)OC(c1ccc(Cl)cc1)P(=O)(OC)OC (stereo not given) | inactive | inactive |  | 
NC(=O)N1c2ccccc2C=Cc2ccccc21 | inactive | inactive |  | 
CC[C@H]1CC[C@H](NCc2cc3c(cc2OC)[C@H]2C[C@H]2C(=O)N3C)[C@H](c2ccccc2)N1 | inactive | inactive |  | 
CCOC(=O)N1CCC(n2c(=O)[nH]c3cc(Cl)ccc32)CC1 | inactive | inactive |  | 
O=[N+]([O-])c1cccc(Cl)c1 | inactive | inactive |  | 
Cc1ccc(N(CC2=NCCN2)c2cccc(O)c2)cc1 | inactive | inactive |  | 
CCc1cc(C(C)(C)C)c(O)c(C(C)(C)C)c1 | inactive | inactive |  | 
O=C1OC(=O)c2cc(Oc3ccc4c(c3)C(=O)OC4=O)ccc21 | inactive | inactive |  | 
CN1C(=O)CC(c2ccccc2)C1=O (stereo not given) | inactive | inactive |  | 
CCN(CC)CCNC(=O)c1c(C)[nH]c(/C=C2\C(=O)Nc3ccc(F)cc32)c1C | inactive | inactive |  | 
CNS(=O)(=O)Cc1ccc2[nH]cc(CCN(C)C)c2c1 | inactive | inactive |  | 
C[C@@H]1C[C@H]2[C@@H]3CCC4=CC(=O)C=C[C@]4(C)[C@@]3(Cl)[C@@H](O)C[C@]2(C)[C@@]1(OC(=O)c1ccco1)C(=O)CCl | inactive | inactive |  | 
CC(C)=CCC/C(C)=C/C=O | inactive | inactive |  | 
SCCSCCS | inactive | inactive |  | 
Cc1cc(C2(c3cc(C)c(O)cc3C)OS(=O)(=O)c3ccccc32)c(C)cc1O | inactive | inactive |  | 
C/C=C(\C)C(=O)OC/C=C(\C)CCC=C(C)C | inactive | inactive |  | 
Cc1ccccc1C(=O)Nc1ccc(C(=O)N2CCCC(N(C)C)c3ccccc32)cc1 (stereo not given) | inactive | inactive |  | 
CCCCCCn1c(=O)c2c(ncn2C)n(C)c1=O | inactive | inactive |  | 
C[C@H](NC(CCc1ccccc1)C(=O)O)C(=O)N1CCC[C@H]1C(=O)O (stereo not given in full) | inactive | inactive |  | 

SMILES | Potency [1] | Potency [2] | viability change, negative = cytotoxic [1] | activity change, negative = cytotoxicity [2]
CC1CCC(CO)CC1 (stereo not given) | inactive | inactive |  | 
COC1=CC(=O)C[C@@H](C)[C@]12Oc1c(Cl)c(OC)cc(OC)c1C2=O | inactive | inactive |  | 
Nc1c[n+](N2CCOCC2)no1 | inactive | inactive |  | 
C=C(C)C(=O)OCC(C)(C)COC(=O)C(=C)C | inactive | inactive |  | 
O=[N+]([O-])c1ccccc1CCO | inactive | inactive |  | 
CCN(CC)CCNc1ccc(CO)c2sc3ccccc3c(=O)c12 | inactive | inactive |  | 
N[C@@H](CCC(=O)N[C@@H](CS)C(=O)NCC(=O)O)C(=O)O |  |  | 4.12% [at 18.9 µM] | -1.41% [at 18.9 µM]
O=C1c2c(O)ccc(Nc3ccc(CCO)cc3)c2C(=O)c2c([N+](=O)[O-])ccc(O)c21 | inactive | inactive |  | 
O=[N+]([O-])c1ccc(CO)cc1 | inactive | inactive |  | 
CC[C@@H](N)CO | inactive | inactive |  | 
O=C1C(c2[nH]c3ccccc3c2O)=Nc2ccccc21 | inactive | inactive |  | 
Cc1oc(-c2ccccc2)nc1CCC(=O)c1ccc(CC2SC(=O)NC2=O)cc1 (stereo not given) | inactive | inactive |  | 
Cc1cccc2ccccc12 | inactive | inactive |  | 
CCO[Si](CCCNC(N)=O)(OCC)OCC | inactive | inactive |  | 
Cc1c[nH]c(=O)[nH]c1=O | inactive | inactive |  | 
CCC(=O)/C=C/C1C(C)=CCCC1(C)C (stereo not given) | inactive | inactive |  | 
CN(C)c1nc(N(C)C)nc(N(C)C)n1 | inactive | inactive |  | 
O=c1ccc2ccccc2o1 | inactive | inactive |  | 
O=C(O)CCCCCCCCCCCC(=O)O | inactive | inactive |  | 
CCCCCCCCCCCCCCCC(=O)O | inactive | inactive |  | 
Cc1nc(-c2ccc(Cl)cc2)oc1COC(C)(C)C(=O)O | inactive | inactive |  | 
C=C(C)C(=O)OCC1CCCO1 (stereo not given) | inactive | inactive |  | 
CCN(CC)c1ccc(C=O)c(O)c1 | inactive | inactive |  | 

SMILES | Potency [1] | Potency [2] | viability change, negative = cytotoxic [1] | activity change, negative = cytotoxicity [2]
O=C(O)c1ccccc1C(=O)Nc1ccc(S(=O)(=O)Nc2nccs2)cc1 | inactive | inactive |  | 
CCN(CC)CCNC(=O)c1cc(Br)c(N)cc1OC | inactive | inactive |  | 
CCCCCCCOC(=O)c1ccc(O)cc1 | inactive | inactive |  | 
CO[Si](CCCCl)(OC)OC | inactive | inactive |  | 
O=C(O)c1ccccc1C(=O)OCc1ccccc1 | inactive | inactive |  | 
Cc1ccc(-c2ccccc2C#N)cc1 | inactive | inactive |  | 
O=Cc1ccc(Cl)c([N+](=O)[O-])c1 | inactive | inactive |  | 
CC(=O)Oc1ccc(C(C)=O)cc1 | inactive | inactive |  | 
CC(CO)(CO)C(=O)O | inactive | inactive |  | 
O=C(O[C@@H](C(=O)O)[C@@H](OC(=O)c1ccccc1)C(=O)O)c1ccccc1 | inactive | inactive |  | 
CCCCC(CC)COCCO (stereo not given) | inactive | inactive |  | 
C=CC(=O)NC(C)(C)C | inactive | inactive |  | 
CC(C)S | inactive | inactive |  | 
c1ccc2sc(SSc3nc4ccccc4s3)nc2c1 |  |  | 2.3% [at 18.9 µM] | -2.25% [at 18.9 µM]
NCCS(=O)(=O)O | inactive | inactive |  | 
Nc1c(CC(=O)O)cccc1C(=O)c1ccc(Br)cc1 | inactive | inactive |  | 
C=CC(=O)OCCOC1C2CCC1C1CC=CC12 (stereo not given) |  |  | 9.26% [at 18.9 µM] | -3.05% [at 18.9 µM]
COc1nc(C)nc(Cl)c1NC1=NCCN1 | inactive | inactive |  | 
O=C(O)c1ccccc1Nc1cccc(C(F)(F)F)c1 | inactive | inactive |  | 
Cc1ccc(N)cc1[N+](=O)[O-] | inactive | inactive |  | 
COC(=O)N[C@H](C(=O)N[C@@H](Cc1ccccc1)[C@@H](O)CN(Cc1ccc(-c2ccccn2)cc1)NC(=O)[C@@H](NC(=O)OC)C(C)(C)C)C(C)(C)C | inactive | inactive |  | 
Cc1ccc(S(=O)(=O)NC2CCCCC2)cc1 | inactive | inactive |  | 
CC(C)(C)c1cc(CCC(=O)OCCSCCOC(=O)CCc2cc(C(C)(C)C)c(O)c(C(C)(C)C)c2)cc(C(C)(C)C)c1O | inactive | inactive |  | 

SMILES | Potency [1] | Potency [2] | viability change, negative = cytotoxic [1] | activity change, negative = cytotoxicity [2]
O=C(O)c1ccc(Cl)cc1Cl | inactive | inactive |  | 
C(/C=C/C=C/Nc1ccccc1)=Nc1ccccc1 | inactive | inactive |  | 
Cc1ccc2nc(-c3ccc(N)cc3)sc2c1S(=O)(=O)O | inactive | inactive |  | 
CC[N+](CC)(CC(=O)Nc1c(C)cccc1C)Cc1ccccc1 | inactive | inactive |  | 
O=C1C=CCCC1 | inactive | inactive |  | 
O=C(OCc1ccccc1)c1ccccc1O | inactive | inactive |  | 
CCCCN(CCCC)CCC(O)c1cc2c(Cl)cc(Cl)cc2c2cc(C(F)(F)F)ccc12 (stereo not given) | inactive | inactive |  | 
CC(=O)NCc1c(I)c(NC(C)=O)c(I)c(C(=O)O)c1I | inactive | inactive |  | 
CC(=O)O[C@H]1C[C@@H]2CC[C@@H]3[C@H](CC[C@@]4(C)[C@H]3C[C@H]([N+]3(C)CCCCC3)[C@@H]4OC(C)=O)[C@@]2(C)C[C@@H]1N1CCCCC1 | inactive | inactive |  | 
COc1cc(OC)cc(OC)c1 | inactive | inactive |  | 
O=C(O)P(=O)(O)O | inactive | inactive |  | 
S=P(N1CC1)(N1CC1)N1CC1 | inactive | inactive |  | 
COCC(=O)Nc1c(I)c(C(=O)NCC(O)CO)c(I)c(C(=O)N(C)CC(O)CO)c1I (stereo not given) | inactive | inactive |  | 
C=CC(=O)CCCCC | inactive | inactive |  | 
CC(CC(C#N)(c1ccccc1)C(C)C)N(C)C (stereo not given) | inactive | inactive |  | 
CCOC(=O)Cn1c(=O)sc2cccc(Cl)c21 | inactive | inactive |  | 
C=C[Si](OC(=C)C)(OC(=C)C)OC(=C)C | inactive | inactive |  | 
CCCCOC(=O)C(C)Oc1ccc(Oc2ccc(C(F)(F)F)cn2)cc1 (stereo not given) | inactive | inactive |  | 
COc1ccccc1[N+](=O)[O-] | inactive | inactive |  | 
O=C1Nc2ccc([N+](=O)[O-])cc2C1=O | inactive | inactive |  | 
CCCCCCCCCCO | inactive | inactive |  | 
CCCC(=O)OCC | inactive | inactive |  | 
COc1ccc(/C=N/NC(=O)c2ccncc2)cc1OC | inactive | inactive |  | 
